For orientation: inhibition means the drop in the measured response relative to a control, in per cent.

Consider 30 compounds from PubChem BioAssay AID504690 (Sanford-Burnham Center for Chemical Genomics, 2011).

Molecules are shown by their SMILES. About 2,700 (0.77%) of roughly 350,000 compounds were called active. For the sample, actives were picked, then their nearest neighbours and some compounds at random. Values without a mark were called inactive.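 Rule for the calls: active = inhibition reaching at least a set limit at 20 µM in the primary screen (cut at about 59% in these data); inactive = the rest.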

In the assay the test system is glucose-6-phosphate dehydrogenase-6-phosphogluconolactonase (Plasmodium falciparum 3D7). Nature of the assay: PfG6PD enzyme inhibitors, primary screen, biochemical, fluorescence intensity, uHTS (AID 504690).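 Note: 0% = DMSO wells with substrate and 100% = DMSO wells lacking glucose-6-phosphate.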 The note with it: PfGluPho enzyme, NADPH resazurin-diaphorase fluorescence; at 20 µM; stronger effect = higher value. (Alamar Blue is a resazurin reagent that responds to reducing activity.)
For the compound `COc1cccc(-c2nc3ccc(N4CCN(C)CC4)cc3[nH]2)c1`, the inhibition is 64.4% (active).

As for `O=C(CSC1c2ccccc2-c2ccccc21)N/N=C/c1ccccc1`, the inhibition was 62.4% (active). Next, `COc1ccccc1C1=NCc2nnc(CSC)n2-c2ccc(Cl)cc21`: -31.3%; `CCOP(=S)(OCC)SCOC(=O)NCC(=O)OC`: -4.03%. For `O=C1NC(=O)N(CCc2ccc(F)cc2)C(=O)/C1=C/C=C/c1ccccc1`, the inhibition was 4.03%. Next, `CCOP(=O)(OCC)C(NC(=O)c1ccc(C)cc1)C(Cl)(Cl)Cl` (stereo not given): 1.69%; `O=C(NCC(c1cccnc1)N1CCN(c2ccccc2)CC1)Oc1ccccc1` (stereo not given): 7.5%.

Consider `CCC1(C)CC(CCNCc2ccc(N(C)C)cc2)(c2ccc(F)cc2)CCO1` (stereo not given), for which the inhibition was -7.55%. The value for `O=C1NC(=O)N(Cc2ccco2)C(=O)/C1=C\c1ccc(-c2ccc(F)cc2)o1` was 72% (active); that for `N#Cc1ccc(Cn2cc(C(=O)c3ccco3)c3ccccc32)cc1` was 4.04%. Next, `CCOP(=S)(OCC)C(O)CCCCCn1c(=O)c(F)cn(C2CCCO2)c1=O` (stereo not given): 11.4%.

For the compound `COc1cccc(N2C(=O)NC(=O)/C(=C\c3ccc([N+](=O)[O-])s3)C2=O)c1`, the inhibition is 56%.

In the case of `CC(=O)OC1C2(CC3N4C(=O)C5(CO)SSC4(CC31O)C(=O)N5C)OC(C)C(C)(C)C2=O` (stereo not given), the inhibition was 19.4%. Next, `C[C@@]1([C@@H](NP(=O)(c2ccccc2)c2ccccc2)c2ccccc2)C[C@H]1CCO`: -0.29%.

As for `C/C=C/CC1(CC)C(=O)NC(=S)NC1=O`, the inhibition was -4.76%. Next, `O=C1NC(=O)N(c2ccccc2)C(=O)/C1=C/c1ccc([N+](=O)[O-])s1`: 64.8% (active). The value for `CN1CCN(c2cc(N3CCNCC3)ccc2[N+](=O)[O-])CC1` was 1.22%; that for `O=C1NC(=O)N(c2ccc(F)cc2)C(=O)/C1=C/c1ccc2c(c1)CCCN2Cc1ccccc1` was 18.3%. Turning to `COc1ccc2c(c1)NP(=S)(c1ccccc1)N2` (stereo not given), the inhibition is 46.5%. `Nc1ccc(C(=O)N/N=C2/CN3CCC2CC3)cc1`: the inhibition is -10.7%. As for `COC(=O)C1=C(c2cccc(OCc3ccccc3)c2)C[C@@H]2CC[C@H]1N2C(=O)NCc1ccc(Br)cc1`, the inhibition is 9.43%. Regarding `C[C@]12CCCCC1=CC(=O)C1C2CC[C@@]2(C)C1C[C@@H](F)[C@@H]2O` (stereo not given in full), the inhibition was -7.47%.

In the case of `C=CCn1c(O)c(/C=N/N2CCOCC2)c(=O)[nH]c1=S`, the inhibition is -2.25%. Consider `CCOCCc1c(O)[nH]c(=S)[nH]c1=O`, for which the inhibition is 21.3%. Regarding `COC(=O)N(c1ccc(OC)cc1)P1(=S)OCCC(C)O1` (stereo not given), the inhibition was 81.9% (active). As to `Cc1cc(C)c2c(c1)NP(=S)(c1ccccc1)N2` (stereo not given), the inhibition is 63.6% (active). The value for `COc1ccc(N2C(=O)/C(=C/c3ccco3)C(=O)NC2=S)cc1` was 23.2%; that for `Nc1ccc(Cc2ccc(N)c(Cl)c2)cc1Cl` was -5.41%. Next, `O=C(CN1CCCCC1)Nc1ccc(Br)cc1C(=O)c1ccccc1Cl`: 0.87%; `c1ccc(C(CN2CCCCC2)c2ccccc2)cc1`: -1.44%.
